Laboratory results reported in PubChem BioAssay AID488841 (Sanford-Burnham Center for Chemical Genomics, 2010).
About 380 (27%) of roughly 1,400 compounds were called active.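 How the source made its calls: active means mean inhibition above 50% across duplicate retests at 10 µM; inactive means the rest.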 The list shows a part of the results.

Assay: inhibition of NALP1/ASC/caspase-1 reporter signal in yeast, confirmation, NALP1 inhibitor project, S. cerevisiae, luminescence, single concentration (AID 488841);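 further: plate controls were DMSO in galactose medium for no effect and cells in plain SD medium for full effect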
Conditions: S. cerevisiae NALP1/ASC/Caspase-1 reporter, beta-gal luminescence; at 10 µM; active compounds read high

inhibition, inactive:
CNCc1ccccc1Sc1cc(O)ccc1O 26.8%
OCCN(CCO)c1ncnc2c1oc1ccc(Br)cc12 31.3%
c1ccc(COc2ccc(OCCN3CCCCC3)cc2)cc1 35.1%
CN1C/C(=C/c2ccncc2)C(=O)/C(=C/c2ccncc2)C1 13.2%
O=c1ncn(-c2cccc(F)c2)c2ncccc12 37.1%
O=C(COC(=O)Cc1c(F)cccc1Cl)NCCC1=CCCCC1 37.5%
Cc1cccc(C)c1NC(=O)CSc1nc2ccccc2c(=O)[nH]1 31.1%
COc1ccc(CCNC(=O)CN2CCC(C)CC2)cc1OC 22.5%
CC(C)c1ccc(-c2c(C#N)c(N)nc3c2CCCCC3)cc1 23.8%
O=C(OCCN1CCCCC1)c1cc2ccccc2o1 22.6%
CCNc1ccc(Br)cc(C(=O)/C=C/c2c(Cl)cccc2Cl)c1=O 39.5%
Cc1sc2ncnc(N/N=C/c3ccccc3O)c2c1C 40.2%
CCCCOC(=O)Oc1ccc2c(=O)c(Oc3cc(C)cc(C)c3)coc2c1 45.8%
CCOc1ccc2nc(SC3CC(=O)N(c4cccc(OC)c4)C3=O)sc2c1 (stereo unspecified) 32.1%
COc1ccccc1CN(Cc1nc2ccccc2c(=O)[nH]1)C(=O)Nc1ccccc1 36.4%
C#CCCCCCCC#CCN(C)C 28.6%
CCC(=O)c1ccc(OCC(O)CN2CCN(c3cccc(C(F)(F)F)c3)CC2)cc1 (stereo unspecified) 49.5%
CCCCCCOc1ccc(-c2ccc(C#N)cn2)cc1 34.9%
CC(C)C(=O)N(Cc1ccccc1)c1ccccn1 19.8%
O=[N+]([O-])c1ccc(/C=N/NS(=O)(=O)c2ccc(Cl)cc2)o1 36.3%
O=C(Nc1nc2c(c(=O)[nH]1)CCCC2)C1CC1 27%
COc1ccc(-c2nc3c(c(=O)[nH]c(=O)n3Cc3ccccc3)n2C)cc1 27.9%
C=C(C)C(=O)Nc1cccc(C(C)=O)c1 10.3%
CC(C)CCN(C(=O)Nc1ccccc1)C(C)c1cccs1 (stereo unspecified) 29.9%
O=C1CCCc2ccccc2N1Cc1ccc(Cl)cc1Cl 28.2%
Cc1ccc(S(=O)(=O)NCc2ccc(C(=O)NCCCN3CCC(Cc4ccccc4)CC3)cc2)cc1 22%
COc1ccc(C(=O)O/N=C(\N)Cc2ccc(Cl)cc2Cl)cc1OC 40.5%
FC(F)(F)C(F)(F)c1nnc2ccc(-n3ccnc3)nn12 23%
CCn1c(N2CCN(C(=O)C34CC5CC(CC(C5)C3)C4)CC2)nc2ccccc21 44.6%
CCOP(=O)(C1=C(O)C(=O)C(C(C)(C)C)=CC1=O)c1ccccc1 (stereo unspecified) 24.9%
Nc1ccc2c(c1)C/C(=C/c1ccco1)C2=O 18.6%
COc1ccc2cc(/C=N/O)c(Cl)nc2c1 46.1%
C=CCn1c(=O)c2ccc(C(=O)NCc3ccccc3)cc2n(Cc2ccccc2Cl)c1=O 27%
CCN(CCO)Cc1csc2ccc(Br)cc12 41%
Cc1ccsc1/C=N/NC(=O)c1ccco1 38.9%
CCOC(=O)c1c(C)[nH]c(C)c1C(=O)COC(=O)c1cc2ccccc2cc1O 37.1%
CN(C)c1ccc(N=C/C=C2/N(C)c3ccccc3C2(C)C)cc1 47.2%
COc1ccc(S(=O)(=O)N(CC(=O)N2CCOCC2)Cc2ccccc2)cc1C 22.4%
Cc1ccc(CN2CCN(/N=C/c3ccc(C(F)(F)F)cc3)CC2)c(C)c1 49%
CCOc1ccc(N=c2oc3cc(O)ccc3cc2C(=O)NCC2CCCO2)cc1 (stereo unspecified) 24.5%
O=C(CC1Sc2ncnn2C1=O)Nc1ccc(Br)cc1 (stereo unspecified) 41.1%
O=C(NC1CCCC1)c1ccc(CN2CCOCC2)cc1 33.8%
COc1ccc(Nc2ncccc2C(=O)NCc2ccccc2)cc1 46.5%
Nc1nc(-c2ccco2)nn1S(=O)(=O)c1ccccc1 23.4%
CN1CCN(S(=O)(=O)c2ccc(Br)c3nsnc23)CC1 19.9%
COCC(=O)OCC(=O)Nc1cc(C(C)(C)C)nn1-c1ccccc1 25.4%
OC(CNCCC1C=Nc2ccccc21)Cn1c2ccc(Cl)cc2c2cc(Cl)ccc21 (stereo unspecified) 40.7%
CCN(C(=O)c1ccco1)c1nnc(-c2ccc(OC)cc2)s1 38%
COC(=O)c1ccccc1SC1CC(=O)N(c2cccc(C)c2)C1=O (stereo unspecified) 34%
Cc1cc(Cl)c(OCCCCN2CCOCC2)c(Br)c1 40.9%
Clc1ccc2c(N/N=C/c3ccccc3Br)ccnc2c1 39%
COc1cc2ccccc2c2c1CCCC2=O 27.6%
Cc1cc(OCCN2CCCC2)cc(C(C)C)c1 34.4%
CC1CCCN(CCC(=O)c2ccc(Br)cc2)C1 (stereo unspecified) 28.8%
CCc1ccc(C(=O)NC(CC(C)C)C(=O)O)cc1 (stereo unspecified) 24.6%
Cc1ncc(S(=O)(=O)c2ccccc2)c(-c2ccccc2Cl)n1 10.2%
O=C(NCCCn1ccnc1)c1ccc(Br)o1 22.2%
Cc1occc1C(=O)Nc1c(F)c(F)c(F)c(F)c1F 25.9%
COc1cccc(N2CCN(C3CCCC(C)C3)CC2)c1 (stereo unspecified) 25.3%
CCCCCCCCCCOC(=O)Cn1c(COc2ccc(Cl)cc2)[n+](C)c2ccccc21 34%
CCOC(=O)C1(Cc2ccc(OC)cc2)CCN(C(=O)CCc2cnccn2)CC1 25.1%
Cn1c(N)c(C(=O)COC(=O)C2(c3ccc(Cl)cc3)CCCC2)c(=O)n(C)c1=O 28.2%
CCOc1ccc(NC(=O)CSc2nnc(C)n2Cc2ccccc2)cc1 26.8%
COc1ccc(NC(=O)c2ccc(C)cc2)c(OC)c1 37.7%
CCCC(CCC)c1nc2ccncc2[nH]1 27.4%
Cc1cccc(C)c1OCCNC(=O)CCC(=O)c1ccccc1 33.9%
CN(C#N)c1nc(Cl)nc(Nc2cccc(Cl)c2)n1 23.4%
O=C1c2ccccc2C(O)N1c1cccnc1 (stereo unspecified) 27.9%
COc1ccc2oc(=Nc3ccccc3)c(-c3nc4ccccc4[nH]3)cc2c1 38%
COCCNC(=O)c1ccc(C)c(S(=O)(=O)Nc2ccc(C)cc2)c1 32.9%
Cc1cc2ccccc2n1CCNCc1c(C(=O)N2CCOCC2)nc2ccccn12 28.2%
CN1CCC(Oc2ccc(Sc3ccccc3)cc2)CC1 40.1%
Cc1cccc(N=C2NC(=O)/C(=C\c3cccs3)S2)c1 44%
O=C(N/N=C/c1cc(Cl)ccc1O)c1ccc(Br)cc1 43.6%
O=C(Nc1cccc(-c2cn3ccccc3n2)c1)c1cccc(Cl)c1 39.9%

inhibition, active:
CN(C)CCN(C(=O)/C=C/c1cccs1)c1nc2ccc(F)cc2s1 72.1%
Cc1cc(Nc2ccccc2)nc2cc(O)ccc12 84.7%
O=C(NCCCc1ccccc1)c1ccccc1O 53%
COc1ccc(C)cc1NC(=O)c1ccc(OC(F)F)cc1 59.4%
C1CCC(C(CC2CCCCN2)C2CCCCC2)CC1 (stereo unspecified) 54.6%
O=C(CCc1nc2ccccc2s1)Nc1ccccc1 77.9%
Cc1onc(-c2ccccc2Cl)c1C(=O)N1C=CC(C(F)(F)F)=NCC1 65.7%
CCCOc1ccc(C(=O)C(CN2CCCC2)c2ccccc2)cc1 (stereo unspecified) 50.8%
CC(C)CC(=O)/C(=C\c1ccc(Cl)cc1Cl)n1cncn1 100%
COc1ccc2c(c1)O/C(=C\c1sccc1C)C2=O 65.4%
CCSc1ncc(/C=N/Nc2ccccc2)n1C 68.9%
O=C1C=CCC(/C=C/c2ccccc2)O1 (stereo unspecified) 69.2%
O=C1C=CC(=O)N1c1ccc(N2CCCCC2)cc1 70.8%
Cc1ccc(S(=O)(=O)c2nc(Nc3ccccc3)sc2Cl)cc1 55.3%
Nc1ccc(Oc2cccc(Oc3ccc(N)cc3)c2)cc1 50.5%
COC(=O)c1sccc1NC(=O)c1csc(C)c1 54%
O=C(NCc1cccs1)c1csc2ccccc12 51.3%
COC(=O)c1ccc(Oc2ccc(S(=O)(=O)N3CCCCC3)cc2N)cc1 92.3%
O=C(c1cc(-c2ccc(O)cc2)on1)N1CCc2ccccc2C1 56.5%
CC1(C)COC(/C=C/c2ccc([N+](=O)[O-])cc2)=N1 74.7%
CCCSc1ccc2nc(-c3ccccc3)cn2c1 75.4%
Cc1cc(C(=O)COC(=O)c2ccc[nH]c2=O)c(C)n1-c1ccccc1 58.6%
O=S(=O)(Nc1cc(Sc2cccc3cccnc23)c(O)c2ccccc12)c1ccc(F)cc1 56.7%
Cc1ccc2c(Cl)c(C)c(N3CCCCC3)nc2n1 55.4%
Cc1cccc(NCc2nc3ccccc3n2C)c1 66%
CCOC(=O)c1ccc(N2C(=O)C=CC2=O)cc1 89%
CCOc1ccc(C(=O)C(CCC(CN(C)C)C(=O)c2ccc(OCC)cc2)CN(C)C)cc1 (stereo unspecified) 73%
c1ccc(-c2nc3cc4ccccc4cc3[nH]2)nc1 73.2%
O=C(Nc1ccc(Br)c(Cl)c1)C1CC1 56.2%
CSc1ccc(/C=C/C(=O)c2ccc(O)cc2)cc1 61.5%
COc1ccc(CNCC(O)(c2ccccc2)c2ccc(Cl)cc2)cc1 (stereo unspecified) 57.9%
